Data reported in PubChem BioAssay AID1159580 (chemical genetic matrix, 2015).
Several values for one entry are separate records, joined by “and”; a condition that tells them apart may be missing. Identical values can stand only once. Out of some 5,500 compounds screened, about 2,000 (36%) were called active. Roughly 18% stayed inconclusive and do not appear here. Cut-off read from the data, not from the text of the source: active = normalized growth mostly below about 0.91 (no sharp cut-off); inconclusive = no clear call, values can overlap the other calls; inactive = mostly above about 0.92. The list shows a part of the results.

Assay: chemical genetic growth profiling, strain panel (AID 1159580);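 note: tested at 20 µM; growth read once vehicle control cultures reached saturation at 30 °C; 1 = growth at the plate median or of vehicle wells; lower values mean less growth of the strain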
Settings: S. cerevisiae deletion strains, growth OD

Measured: normalized growth

CC(=O)Oc1cc(OC(C)=O)c2c(c1)O[C@H](c1ccc(OC(C)=O)c(OC(C)=O)c1)[C@@H](OC(C)=O)C2
inactive: locus YAL013W, strain DEP1, hits give low values 1 | locus YAL021C, strain ccr4, hits give low values 1 | locus YAL026C, strain drs2, hits give low values 0.995 | locus YAL030W, strain snc1, hits give low values 1 | locus YBL061C, strain skt5, hits give low values 1 | locus YBR009C, strain hhf1, hits give low values 1.02 | locus YBR021W, strain FUR4, hits give low values 0.975 | locus YBR023C, strain chs3, hits give low values 1 | locus YBR171W, strain sec66, hits give low values 1 | locus YBR229C, strain ROT2, hits give low values 0.992 | locus YBR231C, strain swc5, hits give low values 0.99 | locus YBR279W, strain paf1, hits give low values 1 | locus YCL011C, strain gbp2, hits give low values 1 | locus YCL016C, strain dcc1, hits give low values 1 | locus YCL029C, strain bik1, hits give low values 0.965 | locus YCL061C, strain MRC1, hits give low values 0.994 | locus YCL069W, strain vba3, hits give low values 1 | locus YCR088W, strain abp1, hits give low values 1 | locus YDL005C, strain med2, hits give low values 1 | locus YDL035C, strain GPR1, hits give low values 0.995 | locus YDL040C, strain nat1, hits give low values 1 | locus YDL074C, strain BRE1, hits give low values 0.99 | locus YDL101C, strain DUN1, hits give low values 0.994 | locus YDL134C, strain PPH21, hits give low values 1.04 | locus YDL185W, strain tfp1, hits give low values 0.972 | locus YDL192W, strain arf1, hits give low values 0.98 | locus YDR001C, strain nth1, hits give low values 1 | locus YDR069C, strain doa4, hits give low values 0.994 | locus YDR101C, strain arx1, hits give low values 0.961 | locus YDR137W, strain rgp1, hits give low values 1.02 | locus YDR159W, strain sac3, hits give low values 0.999 | locus YDR162C, strain NBP2, hits give low values 0.997 | locus YDR195W, strain ref2 0.966 | locus YDR297W, strain sur2, hits give low values 1.01 | locus YDR318W, strain mcm21, hits give low values 1.01 | locus YDR334W, strain swr1, hits give low values 1 | locus YDR335W, strain msn5, hits give low values 0.997 | locus YDR388W, hits give low values 0.978 | locus YDR392W, strain spt3, hits give low values 0.927 | locus YDR502C, strain sam2, hits give low values 0.984 | locus YEL003W, strain gim4, hits give low values 1 | locus YEL037C, strain rad23, hits give low values 1 | locus YEL061C, strain CIN8 (second series), hits give low values 0.998 | locus YEL061C, strain CIN8, hits give low values 1 | locus YER015W, strain faa2, hits give low values 0.995 | locus YER016W, strain bim1, hits give low values 0.999 | locus YER110C, hits give low values 0.97 | locus YER111C, strain swi4, hits give low values 1 | locus YER155C, strain BEM2 (second series), hits give low values 1 | locus YER155C, strain BEM2, hits give low values 1 | locus YER167W, strain BCK2, hits give low values 1 | locus YFR010W, strain ubp6, hits give low values 1 | locus YGL078C, strain dbp3, hits give low values 0.979 | locus YGL086W, strain mad1, hits give low values 0.955 | locus YGL167C, strain pmr1, hits give low values 1 | locus YGL173C, strain kem1, hits give low values 1.01 | locus YGL227W, strain vid30, hits give low values 0.993 | locus YGL240W, strain doc1, hits give low values 1 | locus YGL248W, strain PDE1, hits give low values 0.993 | locus YGL253W, strain hxk2, hits give low values 0.997 | locus YGR078C, strain PAC10, hits give low values 0.991 | locus YGR135W, strain pre9, hits give low values 0.992 | locus YGR229C, strain SMI1, hits give low values 0.992 | locus YGR252W, strain gcn5, hits give low values 1.1 | locus YHR013C, strain ard1, hits give low values 0.967 | locus YHR027C, strain rpn1, hits give low values 1 | locus YHR030C, strain SLT2, hits give low values 0.998 and 0.994 | locus YHR079C, strain IRE1 (second series), hits give low values 0.98 | locus YHR079C, strain IRE1, hits give low values 0.98 | locus YHR094C, strain hxt1, hits give low values 0.985 | locus YHR129C, strain ARP1, hits give low values 1 | locus YHR142W, strain chs7, hits give low values 1.02 | locus YHR200W, strain rpn10, hits give low values 0.982 | locus YIL066C, strain RNR3, hits give low values 0.978 | locus YIL073C, strain SPO22, hits give low values 1.01 | locus YIL125W, strain kgd1, hits give low values 0.975 | locus YIR030C, strain dcg1, hits give low values 0.982 | locus YJL092W, strain hpr5, hits give low values 0.997 | locus YJL095W, strain BCK1 (second series), hits give low values 1 | locus YJL095W, strain BCK1, hits give low values 1.02 and 0.979 | locus YJL115W, strain asf1, hits give low values 0.99 | locus YJL129C, strain trk1, hits give low values 0.995 | locus YJL134W, strain LCB3, hits give low values 0.997 | locus YJL154C, strain vps35, hits give low values 0.997 | locus YJL164C, strain tpk1, hits give low values 1 | locus YJL166W, strain qcr8, hits give low values 1.01 | locus YJL168C, strain set2, hits give low values 0.981 | locus YJL187C, strain SWE1 (second series), hits give low values 0.985 | locus YJL187C, strain SWE1, hits give low values 1 | locus YJR043C, strain POL32, hits give low values 1.01
